Experimental data: the supplement of paper PMC6658780
Counter-ions that a name gives are not always drawn. ± gives the standard deviation of the averaged measurements.

system: Klebsiella pneumoniae KPC-119; assay: percent growth inhibition of drug + antibiotic vs DMSO control; higher = more growth inhibition; settings: antibiotic (0.125x MIC): gentamicin; 20 µM

Compound | percent growth inhibition [%]
O=C(O)c1cn(-c2ccc(F)cc2)c2cc(N3CCNCC3)c(F)cc2c1=O [Sarafloxacin] | 99.82 ± 0.22
CN(C)c1ccc(O)c2c1C[C@H]1C[C@H]3[C@H](N(C)C)C(O)=C(C(N)=O)C(=O)[C@@]3(O)C(O)=C1C2=O [Minocycline hydrochloride] | 95.3 ± 1.8
CN[C@@H]1[C@@H](O[C@H]2O[C@H](CO)[C@@H](N)[C@H](O)[C@H]2O)OC2C[C@@H](N)[C@@H](O[C@H]3[C@H](O)[C@@H](O)[C@H](N)C[C@@H]3N)OC2[C@@H]1O (stereo not given in full) [Apramycin] | 99.968 ± 0.004
O=C1OCCN1/N=C/c1ccc([N+](=O)[O-])o1 [Furazolidone] | 99.78 ± 0.13
CC(=O)OC[C@H]1O[C@@H]([S-])[C@H](OC(C)=O)[C@@H](OC(C)=O)[C@@H]1OC(C)=O.CCP(CC)CC.[Au+] [Auranofin] | 99.78 ± 0.2
CO[C@H]1/C=C/O[C@@]2(C)Oc3c(C)c(O)c4c(c3C2=O)C2=NC3(CCN(CC(C)C)CC3)NC2=C(NC(=O)/C(C)=C\C=C\[C@H](C)[C@H](O)[C@@H](C)[C@@H](O)[C@@H](C)[C@H](OC(C)=O)[C@@H]1C)C4=O [Rifabutin] | 99.4 ± 0.45

same assay, conditions: antibiotic (0.125x MIC): meropenem; 7 µM

Compound | percent growth inhibition [%]
O=c1[nH]c(=O)n([C@H]2C[C@H](O)[C@@H](CO)O2)cc1F [Floxuridine] | 89.6 ± 10
O=C(O)c1cn(-c2ccc(F)cc2)c2cc(N3CCNCC3)c(F)cc2c1=O [Sarafloxacin] | 99.613 ± 0.042
CC(=O)OC[C@H]1O[C@@H]([S-])[C@H](OC(C)=O)[C@@H](OC(C)=O)[C@@H]1OC(C)=O.CCP(CC)CC.[Au+] [Auranofin] | 98.3 ± 1.4

same assay, conditions: antibiotic (0.125x MIC): meropenem; 20 µM

Compound | percent growth inhibition [%]
O=c1[nH]c(=O)n([C@H]2C[C@H](O)[C@@H](CO)O2)cc1F [Floxuridine] | 98.5 ± 1.4
O=C(O)c1cn(-c2ccc(F)cc2)c2cc(N3CCNCC3)c(F)cc2c1=O [Sarafloxacin] | 83.6 ± 19
CC(=O)OC[C@H]1O[C@@H]([S-])[C@H](OC(C)=O)[C@@H](OC(C)=O)[C@@H]1OC(C)=O.CCP(CC)CC.[Au+] [Auranofin] | 99.5 ± 0.13
CO[C@H]1/C=C/O[C@@]2(C)Oc3c(C)c(O)c4c(c3C2=O)C2=NC3(CCN(CC(C)C)CC3)NC2=C(NC(=O)/C(C)=C\C=C\[C@H](C)[C@H](O)[C@@H](C)[C@@H](O)[C@@H](C)[C@H](OC(C)=O)[C@@H]1C)C4=O [Rifabutin] | 99.645 ± 0.017

system: Klebsiella pneumoniae NCTC-13439; assay: as above; settings: antibiotic (0.125x MIC): ciprofloxacin; 7 µM

Compound | percent growth inhibition [%]
O=c1[nH]c(=O)n([C@H]2C[C@H](O)[C@@H](CO)O2)cc1F [Floxuridine] | 64.6 ± 15
O=C(O)c1cn(-c2ccc(F)cc2)c2cc(N3CCNCC3)c(F)cc2c1=O [Sarafloxacin] | 59.24 ± 0.15
CC[C@H]1OC(=O)[C@H](C)[C@@H](O[C@H]2C[C@@](C)(OC)[C@@H](O)[C@H](C)O2)[C@H](C)[C@@H](O[C@@H]2O[C@H](C)C[C@H](N(C)C)[C@H]2O)[C@](C)(O)C[C@@H](C)CN(C)[C@H](C)[C@@H](O)[C@]1(C)O [Azithromycin] | 44.5 ± 5.6
O=C1OCCN1/N=C/c1ccc([N+](=O)[O-])o1 [Furazolidone] | 17 ± 1.2
CO[C@H]1/C=C/O[C@@]2(C)Oc3c(C)c(O)c4c(O)c(c5c(nc6cc(C)ccn65)c4c3C2=O)NC(=O)/C(C)=C\C=C\[C@H](C)[C@H](O)[C@@H](C)[C@@H](O)[C@@H](C)[C@H](OC(C)=O)[C@@H]1C [Rifaximin] | -1.2 ± 3.8
CC(=O)OC[C@H]1O[C@@H]([S-])[C@H](OC(C)=O)[C@@H](OC(C)=O)[C@@H]1OC(C)=O.CCP(CC)CC.[Au+] [Auranofin] | 10.8 ± 5.5
CO[C@H]1/C=C/O[C@@]2(C)Oc3c(C)c(O)c4c(c3C2=O)C2=NC3(CCN(CC(C)C)CC3)NC2=C(NC(=O)/C(C)=C\C=C\[C@H](C)[C@H](O)[C@@H](C)[C@@H](O)[C@@H](C)[C@H](OC(C)=O)[C@@H]1C)C4=O [Rifabutin] | 21.5 ± 7.5

same assay, conditions: antibiotic (0.125x MIC): ciprofloxacin; 20 µM

Compound | percent growth inhibition [%]
O=c1[nH]c(=O)n([C@H]2C[C@H](O)[C@@H](CO)O2)cc1F [Floxuridine] | 99.05 ± 0.42
O=C(O)c1cn(-c2ccc(F)cc2)c2cc(N3CCNCC3)c(F)cc2c1=O [Sarafloxacin] | 99.59 ± 0.23
CC[C@H]1OC(=O)[C@H](C)[C@@H](O[C@H]2C[C@@](C)(OC)[C@@H](O)[C@H](C)O2)[C@H](C)[C@@H](O[C@@H]2O[C@H](C)C[C@H](N(C)C)[C@H]2O)[C@](C)(O)C[C@@H](C)CN(C)[C@H](C)[C@@H](O)[C@]1(C)O [Azithromycin] | 99.666 ± 0.042
O=C1OCCN1/N=C/c1ccc([N+](=O)[O-])o1 [Furazolidone] | 99.97 ± 0.19
CO[C@H]1/C=C/O[C@@]2(C)Oc3c(C)c(O)c4c(O)c(c5c(nc6cc(C)ccn65)c4c3C2=O)NC(=O)/C(C)=C\C=C\[C@H](C)[C@H](O)[C@@H](C)[C@@H](O)[C@@H](C)[C@H](OC(C)=O)[C@@H]1C [Rifaximin] | 50.5 ± 1.9
